Source: PubChem BioAssay (The Scripps Research Institute Molecular Screening Center)
Most compounds without a hit are left out; they make up all but 2.3% or so of the library.
CHO-K1 Ca antag – counter-screen for M1 antagonists: effect in parental CHO-K1 cells; ATP-induced calcium, Fluo-8 fluorescence; inhibition, % at 3 µM; hit rate 0.6% among 360,000;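 active = inhibition above a per-plate cutoff, the plate's mean sample inhibition plus 3 SD, cut at about 24% in these data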;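 also: 0% = DMSO plus EC80 ATP and 100% = DMSO alone without ATP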
CHRM1 antagonist – blocks human M1 muscarinic receptor; P11229; inhibition, % at 3 µM; AID 588852; CHO-K1 hM1, Fluo-8 calcium fluorescence, ACh EC80 antagonist; hit rate 1.3% among 360,000;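 active = percent inhibition above its own plate's cutoff, namely the mean of that plate's compound wells plus 3 SD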;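 also: peak over basal fluorescence ratio during 140 s after agonist addition; 0% = ACh EC80 plus DMSO and 100% = DMSO alone without agonist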
Target sequence (P11229 whole entry, looked up): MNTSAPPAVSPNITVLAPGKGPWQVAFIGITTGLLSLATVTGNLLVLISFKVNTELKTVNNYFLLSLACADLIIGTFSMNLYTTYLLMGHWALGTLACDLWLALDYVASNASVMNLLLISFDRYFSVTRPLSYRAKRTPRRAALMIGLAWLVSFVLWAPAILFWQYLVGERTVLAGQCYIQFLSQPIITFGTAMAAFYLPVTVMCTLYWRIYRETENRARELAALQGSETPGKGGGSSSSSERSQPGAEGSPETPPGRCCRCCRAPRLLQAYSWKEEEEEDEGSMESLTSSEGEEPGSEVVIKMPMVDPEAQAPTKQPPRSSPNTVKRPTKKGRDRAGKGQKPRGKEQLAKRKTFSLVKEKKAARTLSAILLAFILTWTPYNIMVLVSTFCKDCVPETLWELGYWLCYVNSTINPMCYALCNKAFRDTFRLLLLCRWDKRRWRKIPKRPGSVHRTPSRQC
M1 ag – human M1 muscarinic receptor agonism. AID 588814. activation, % at 3 µM. hit rate 0.33% among 360,000. CHO-K1 hM1, Fluo-8 calcium fluorescence, agonist mode; 0% DMSO, 100% acetylcholine EC100;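 active = activation above the run's mean compound activation plus 3 SD, cut at about 16% in these data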;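 also: peak over basal fluorescence ratio within a 140 s kinetic read after compound addition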
CHO-K1 Ca ag – counter-screen for M1 agonists: effect in parental CHO-K1 cells. AID 602248. Fluo-8 calcium fluorescence; scaled to maximal ATP response, vehicle zero. hit rate 0.48% among 360,000. activation, % at 3 µM; in the data active = activation above about 15%;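 also: untransfected CHO-K1 host cells lacking M1 receptor as counterscreen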
CHRM1 PAM – positive allosteric modulators of human M1 muscarinic receptor. CHO-K1 hM1, Fluo-8 calcium fluorescence, ACh EC20; 0% = ACh EC20, 100% = maximal ACh. activation, % at 3 µM. hit rate 0.088% among 360,000; in the data active = activation above about 19%, passing the limit was not always enough
CHO-K1 Ca PAM – nonselective activator or artifact in parental CHO-K1 calcium assay; ATP EC20, Fluo-8 calcium fluorescence; 0% at ATP EC20, 100% at ATP max; activation, % at 3 µM; hit rate 0.02% among 360,000; AID 602247;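 active = activation above the run cutoff, the mean activation of all test compounds plus 3 SD, cut at about 40% in these data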;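 also: peak over basal fluorescence ratio in a 140 s read after ATP addition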
Numbers without * were called inactive.

SMILES	CHO-K1 Ca antag	CHRM1 antagonist	M1 ag	CHO-K1 Ca ag	CHRM1 PAM	CHO-K1 Ca PAM
CCc1nc2c(OCC(=O)c3ccc(F)cc3)cccn2c1N(C)C(=O)c1cccs1	26.5*	2.5	-0.3	3.5	4.4	-17.3
CCNC(=O)C1CCCN(C(=O)c2ccc3c(c2)CCO3)CC1 (stereo not drawn)	-7.8	-21.8	-2.0	0.5	7.9	2.2
CCCC(=O)N(Cc1cc(=O)[nH]c2ccccc12)c1ccc(C)cc1C	-6.2	8.2	3.2	1.3	-3.7	-11.5
CCN(CC)CCC=C(c1cccs1)c1cccs1	-7.3	95.9*	-5.9	-0.5	-28.0	2.1
COc1cc2c(cc1OC)C(c1ccc3c(c1)Cc1ccccc1-3)OC(=O)C2 (stereo not drawn)	-11.6	2.2	0.3	1.8	-5.2	17.2
CCCCNC(=O)C1(C)CCC(=O)N1C1CCN(Cc2ccccc2)CC1 (stereo not drawn)	15.2	3.9	6.8	0.2	9.7	-3.6
COc1cc(-c2coc3c(C(=O)NCc4ccc(OC)c(OC)c4)cccc23)ccc1O	-3.6	29.7*	7.2	15.3*	-16.2	-7.4
Cc1ccc(F)cc1C(=O)N1CCCCC1c1cc(C(=O)Nc2cccc(C#N)c2)no1 (stereo not drawn)	-13.9	-4.3	-5.3	4.5	2.4	14.5
COc1ccc(-c2n[nH]c(C)c2-c2ccc(Cl)cc2)c(O)c1OC	26.5*	34.6*	0.1	5.4	-9.6	3.0
CC1(C)C2CC=C(/C=N/NC(=S)Nc3cccnc3)C1C2 (stereo not drawn)	13.6	1.5	-4.7	16.1*	0.1	15.2
CCc1nc2c(OCC3COc4ccccc4O3)cccn2c1N(C)C(=O)c1ccccc1F (stereo not drawn)	-17.9	5.5	-3.7	4.8	-3.3	9.6
COc1cc(OC)nc(Nc2nc(C(N)Cc3ccc(Cl)cc3)cs2)n1 (stereo not drawn)	2.2	7.0	4.6	2.4	-0.6	10.1
COc1cccc(S(=O)(=O)Nc2ccc(C(O)(C(F)(F)F)C(F)(F)F)cc2)c1	-4.0	-13.8	-2.3	0.7	1.6	-5.4
O=C(NC(=S)NCC1CCCO1)c1ccc(Cl)cc1Cl (stereo not drawn)	-4.1	-3.0	-5.5	15.2*	1.4	20.4
COc1cccc(CN(C)C(=O)c2ccc(S(=O)(=O)Nc3cccc(C)c3C)cc2)c1OC	-9.8	4.0	9.7	11.8	-12.6	18.7
CCOC(=O)Nc1ccc2c(c1)N(C(=O)CCN1CCOCC1)c1ccccc1S2=O (stereo not drawn)	0.7	78.0*	-6.3	0.4	-26.6	-5.4
CC1=CC(=O)C=CC1=Nc1ccc(N(C)C)cc1	0.8	-2.6	-13.2	0.1	1.3	12.1
O=C(CN1CCCC1)NC(c1ccccc1)c1ccccc1	9.8	68.8*	-8.0	0.3	-26.0	-13.2
Cc1c(CCOC(=O)c2cc([N+](=O)[O-])cc([N+](=O)[O-])c2)sc[n+]1CC(=O)c1ccc(Br)cc1	-7.4	80.3*	-9.9	0.4	-26.2	16.6
O=[N+]([O-])c1ccc(-c2cnc(SC(c3ccccc3)c3ccccc3)[nH]2)cc1	0.7	26.4*	-6.6	4.8	-15.4	15.4
COc1ccc(C2/C=C\CN(C(=O)C3CC3)CC(=O)N2Cc2ccc(F)cc2)cc1 (stereo not drawn)	24.9*	25.3	-3.4	-0.5	-15.0	-21.0
Cc1cccc(C)c1-n1nnnc1C(c1cccc2ccccc12)N1CCN(C/C=C/c2ccccc2)CC1 (stereo not drawn)	-18.2	-8.3	-2.5	0.5	-7.7	1.5
Cc1cc(NC(=O)CS(=O)(=O)c2cn(Cc3ccccc3Cl)c3ccccc23)no1	-12.5	7.2	11.2	4.4	-1.1	-2.1
Cc1ccc(C(C(=O)NC2CCCCC2)N(Cc2ccccc2)C(=O)Cc2c[nH]c3ccccc23)o1 (stereo not drawn)	5.4	7.8	-5.9	19.1*	-6.7	18.8
CCC(=O)N(Cc1cc(=O)[nH]c2ccccc12)c1cccc(C)c1	-7.7	65.3*	-4.7	0.9	-21.0	11.7
Cc1[nH]c2ccccc2c1C(=O)CN1C(=O)NC(C)(c2ccc(Cl)cc2Cl)C1=O (stereo not drawn)	7.5	19.3	27.1*	10.9	6.3	11.9
